# Laboratory results reported in the supplement of paper PMC5734697.
# Tested on: Caenorhabditis elegans
# Assay: growth (movement index) relative to DMSO control, secondary screen (log2 fold change); higher = more growth (less anthelmintic activity)
# Conditions: 10 µM, 5 days, 20 °C, stage: L1 start
# Experimental: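 C. elegans growth assay: synchronised L1 larvae (~20 per well) in S-complete medium with HB101 E. coli were grown in 96-well plates with Pathogen Box compound at 10 µM (1% DMSO) for 5 days at 20 °C. Motility/growth was quantified by whole-plate movie imaging (INVAPP/Paragon movement index). The score is the log2 fold change of the median movement of 5 replicate wells (on different plates) relative to DMSO-only wells. The secondary screen retested the top 20 hits with the same library material (n = 5, 10 µM).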
row,SMILES,growth (log2)
1,CC(=O)OCC1OC([S-])C(OC(C)=O)C(OC(C)=O)C1OC(C)=O.CCP(CC)CC.[Au+] (stereo not drawn),-7.16
2,O=C(Nc1ccc(F)c(-c2nc3cc(-c4ccccc4)cnc3[nH]2)c1)N1CCCC1,-4.01
3,CCc1ccc([C@@H]2C[C@H](C(F)(F)F)n3ncc(C(=O)NCc4ccc(OC)cc4)c3N2)cc1,-3.6
4,COC(=O)Nc1nc2cc(C(=O)c3ccccc3)ccc2[nH]1,-5.72
5,CC(C)n1ncc2c(C(=O)NCC(c3cccs3)N3CCOCC3)cc(-c3ccccc3)nc21 (stereo not drawn),-8.04
6,CC(C)C(C(=O)Nc1ccc(S(=O)(=O)N(C)C)cc1)c1ccc(Cl)cc1 (stereo not drawn),-2.66
7,O=C(Nc1ccc2c(c1)B(O)OC2)c1ccccc1C(F)(F)F,-7.62
8,CCOC(=O)NC(=O)c1ccsc1NC(=O)c1nc2ccccc2s1,-1.05
9,O=C(Nc1cccnc1)c1c(O)c2cccc3c2n(c1=O)CC3,-4.82
10,CC(C)n1nc(-c2cc3c(Cl)cccc3[nH]2)c2c(N)ncnc21,-1.13
11,Nc1ccc(C(=O)Nc2ccc(-c3nc4ccccc4o3)cc2)cc1,-5.41
12,COC(=O)C1=C(C)NC(C)=C(C(=O)OC(C)C)C1c1cccc2nonc12 (stereo not drawn),-1.42
13,O=C(Nc1nc(-c2ccccn2)cs1)C1CC1c1ccccc1F (stereo not drawn),-0.836
14,Clc1ccc(-n2cc(COc3ccnc4ccccc34)nn2)cc1,-2.02
15,O=C(c1ccco1)N(CCCn1ccnc1)c1nc2c(Cl)cccc2s1,-3.66
16,CC(C)(C)CN1C(=O)C(c2ccccc2)(c2ccccc2)N=C1N,-5.87
17,CN1CCN(c2cc(-c3ccc(F)cc3)nc(-c3ccncc3)n2)CC1,-2.12
18,Cc1cc(C(=O)Nc2ccc(-c3ccccc3)cc2)no1,-6.92
